About 3,700 (7%) of roughly 53,000 sequences were called active.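 Rule for the calls: active = gene knockdowns whose robust z-score for IL-1 alpha signal is at least 2 or at most -2, so actives lie on both sides; inactive = the rest.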 The entries come from a sample that favours actives as a whole.

The assay in a line: Components of the Cytosolic LPS Sensing Pathway: Gene Identification via Genome-wide siRNA Screen.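 Note: robust z of the log signal after scaling to non-targeting control siRNA wells of the plate.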 As to conditions: RAW264.7 macrophages, IL-1a HTRF, actives lie on both sides, screened at 100 nM (by protocol), cells primed 5 h with Pam3CSK4 first. A digest of the protocol:
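Using IL-1a HTRF as read-out, the screen measured release from RAW264.7 cells after 48h siRNA knockdown (100 nM), 5 h Pam3CSK4 priming and 24 h cytosolic LipidA. Values were expressed relative to negative-control wells as robust z-scores.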
(In general: Time-resolved FRET reads energy transfer from a long-lived donor to a nearby acceptor.)
Turning to GCAACGUGGUCAUCAAUCUTT against Ndufa9, the z-score was -0.743 (inactive).

For GGAGAUGAUGCCGUCAUUCTT against Chaf1b, the z-score is 1.97 (inactive).

As to GGAAGAUGUGAAAUUGCUUTT against Dars2, the z-score was 2.23 (active).

Consider GUACAUUUGCUGGAGCCUCTT against Hps6, for which the z-score was 0.395 (inactive).

Consider GGGUUUCUAUGAAGAGAUCTT against Fhod1, for which the z-score is -0.624 (inactive).

For the sequence “GCAGCUUUGAAAUUGUCCATT against Stard5”, the z-score was -1.72 (inactive).

On to GGGUGCACUGGCUAAUAUATT against H2-Ea, for which the z-score is 1.13 (inactive).

Turning to GCUGAAAUAGUUGCUAAAUTT against Usp6nl, the z-score was 0.443 (inactive).

GCAAUUACAGGAGGAAUUATT against Orc3: the z-score was 2.86 (active).

As to GCGCAGGUUGGAUGAAUGUTT against Psme3, the z-score is -0.433 (inactive).

As to GGAUAACCGCCAAUAAAAATT against Msantd3, the z-score is 0.255 (inactive).

Take CCGAAUACGUGAAGACGCATT against Slc25a1: the z-score is -0.967 (inactive).

On to GGUGGAUGGAUCACUGAGUTT against B230325K18Rik, for which the z-score is -0.347 (inactive).

In the case of CGAUGGAAGCACUUAUUUATT against Lep, the z-score was 0.984 (inactive).

Consider GCUACUCGCGUUUAAUUUUTT against Slc9a9, for which the z-score is -0.238 (inactive).

Consider CCACAGAUUACAUUUAUCCTT against Sephs1, for which the z-score is -1.19 (inactive).

Consider GGGCUGUGGAAACAAUUUATT against Zpld1, for which the z-score was 2.32 (active).

Take GCAUGUUUAGAACUAGCUCTT against Zfp87: the z-score is 0.76 (inactive).

In the case of GCUUCUAAAUUUGGUUCUGTT against 9830163H01Rik, the z-score is -0.389 (inactive).

Consider CCUCAAUUAUACCAAGAUUTT against Mapre3, for which the z-score was -1.28 (inactive).

For the sequence UAAAUGAGCUCGUAAUCUUTT against Olfr874, the z-score was 3.23 (active).

On to GGACAAGUACAGGUUCCUATT against Vrk3, for which the z-score was 0.536 (inactive).

As to GGAACAAAAACCAUUGUGATT against Gng7, the z-score is -1.49 (inactive).

For the sequence GCAUGAGUUAUCAUAAUCATT against Itgb2, the z-score is 1.04 (inactive).

Turning to GCUACGUGUACCUGGAGUGTT against Cpeb1, the z-score was -0.502 (inactive).

Regarding CCAAAACGGAAUCCUAAUATT against Nyap2, the z-score is -1.34 (inactive).

Regarding GCAAGUGCGACUGUAUCUGTT against Gdpd2, the z-score was -2.2 (active).

Take GGCCUUUUCUCAUCUCUGGTT against Igfals: the z-score was -1.57 (inactive).

In the case of GGUGGAAUUAUGCAUGCUATT against Olfr1094, the z-score was 1.45 (inactive).

In the case of CGGGAACAUAUCAGACUAATT against Mcm3ap, the z-score was -0.844 (inactive).

Consider GGUGUUGAGUGCACUACUGTT against Nckap5l, for which the z-score was -2.2 (active).

Consider GCCUGCUUAAGCUACUUAUTT against Fam210b, for which the z-score was -1.04 (inactive).

In the case of GCCUCAGCAUUACCACUAUTT against Pof1b, the z-score was -1.86 (inactive).

As for GGGCUGAAGAUGACUUCAATT against Topors, the z-score is 5.91 (active).

For the sequence CCUACCAGUUCCUAUUUAGTT against Alas2, the z-score was 0.452 (inactive).

On to GGUGAUUUUCGAUAUACACTT against Dclre1b, for which the z-score was 0.257 (inactive).

On to GGAGUUUGGGAACACUUUGTT against Apoc1, for which the z-score was 0.617 (inactive).

Consider GGUGAAAAGUCCUGCCAAGTT against Nefh, for which the z-score was 0.408 (inactive).

In the case of GCUUAUAAUGCCAUUACUUTT against Rad21, the z-score was -0.548 (inactive).

As to GCUAAGGACACAAAAUCCATT against Slc38a10, the z-score was 0.129 (inactive).

For the sequence GUGAUGUGGCCAUGUCAAUTT against Olfr641, the z-score is -2.61 (active).

For the sequence CGGUAUAUAGAUCACUUCUTT against Olfr56, the z-score is 0.276 (inactive).

For GCAUGUGAUUACCUUUGUATT against Btbd10, the z-score is 0.633 (inactive).

Turning to GGAUUCACAUUUCUAAAGCTT against Adcy8, the z-score is 1.31 (inactive).

On to GCAACUAGCGUGUGUUCCUTT against Arpc1a, for which the z-score is 2.4 (active).

For the sequence GGUGGACUUAUAUGGUUUUTT against St3gal1, the z-score is 0.408 (inactive).

For the sequence GCAUGUGCUAUAAUGAUCATT against Gm5444, the z-score was 0.256 (inactive).

In the case of GGUGUUGUAAAAUUCCUCATT against Ncoa7, the z-score is -2.08 (active).

For the sequence CGCAAUGUAUGAUUCAAUGTT against Mogat1, the z-score is 1.76 (inactive).

For GGACGUGUUCGGAAACCUATT against Psmc3ip, the z-score is 0.134 (inactive).

GCCCUACCUUGAAUCCCAUTT against Olfr532: the z-score is -1.75 (inactive).

For the sequence GCUUACCUUUGGAUUCAAATT against Cd68, the z-score is -0.446 (inactive).

For the sequence GGCAUUUACUACUUCAUAGTT against Nfam1, the z-score was 0.738 (inactive).

On to CCCUUUAGCUUCCUAAUGUTT against Rhag, for which the z-score is 0.11 (inactive).

Regarding GCUGAGUGAAUCCACGUACTT against Mzb1, the z-score is -2.65 (active).

As for GCAAUGGUUGAAGAAAUUUTT against Tnip3, the z-score was 0.69 (inactive).

In the case of GGACUCAAGACACCAGUUGTT against Rufy3, the z-score is -0.318 (inactive).

In the case of GGUGUUUGGGAAAGGUCUGTT against Trpm1, the z-score was -1.33 (inactive).

In the case of GGAGAACCAUAAUAAGAGUTT against Tnfrsf26, the z-score was -2.88 (active).

For GGUCACUCGGUUCACAAAATT against Bid, the z-score is -0.731 (inactive).

As for CCAUUUAUGGAAUACACCUTT against Tmem150b, the z-score was 0.0118 (inactive).

Turning to GGAGGUGGAACAAAUAUUUTT against Emc6, the z-score was 0.361 (inactive).

In the case of GGGAGAAUGUUUUUCUUACTT against Vsig8, the z-score was -0.956 (inactive).

For the sequence GGAAAGGAAAAUCAACUUCTT against Usp14, the z-score was 0.0989 (inactive).

With CGGAAGAUGUUAAAACUAUTT against Slc44a3, the z-score is -1.33 (inactive).

Regarding GCCUGGUUAAGGCAUGAUATT against Gm4884, the z-score is 2.63 (active).

As for GGUUUUUCUAACUUUGGUCTT against Cdcp2, the z-score is -0.0176 (inactive).

On to GGAUGUGUCAGAAAAGUUATT against Lars2, for which the z-score was 0.641 (inactive).

As to GGAUUCUUUGGUCUAUUUCTT against Pudp, the z-score was -0.308 (inactive).

For the sequence CGGGUUCCCAGGAAUUAAGTT against Col4a6, the z-score is 0.304 (inactive).

With GCCAAGGUGCAGAUAAGGUTT against Rhox7a, the z-score is 2.6 (active).

As for GGAAAGAUGUGGUCCAGCUTT against Sirt3, the z-score is 0.373 (inactive).

In the case of GGAAUGUGUUGAAAUAUGATT against P4ha3, the z-score was 0.0288 (inactive).

Turning to CAGGAUUCCUUGGACAUACTT against Olfr477, the z-score is -0.559 (inactive).

For the sequence GGAUGUUAUUCGCCACGCGTT against Zfp335, the z-score is -0.134 (inactive).

For the sequence GGAGAUGCUCAUUUUGAUUTT against Mmp8, the z-score was 1.76 (inactive).

Consider GGAGAAAGGUUUUGUUAUGTT against Gtf2h2, for which the z-score is 1.5 (inactive).

GCCACGAUAAUUCAGGAGUTT against Aurkc: the z-score is 2.27 (active).

Consider “CCUCAAACUAACCACUCACTT against Olfr1045”, for which the z-score is -1.13 (inactive).

GGAGAGUCCACUAAUACUGTT against Dmrt3: the z-score was 0.217 (inactive).

Consider GGAUAUUGAUUCAGUCAAGTT against Rac2, for which the z-score is -1.16 (inactive).

Consider GGACAACUUCCUAGGGCUCTT against Esyt3, for which the z-score was 0.248 (inactive).

Take GCGGCUUAUGUCUCAAAUUTT against Gcdh: the z-score was 2.34 (active).

In the case of GGUUUUACCGAUGAUGCAUTT against Pcdhb20, the z-score was -0.624 (inactive).

GCAUCCUUAGUGAUUUCUATT against Slc48a1: the z-score was 0.601 (inactive).

With GGCAAUGUCUUUAAAAUACTT against Txndc8, the z-score was -0.724 (inactive).

Consider CGAAAUUGAUUCUAUCUGCTT against Katnal1, for which the z-score was -0.59 (inactive).

GCUAACCAGUGAUCCUACATT against Olfr846: the z-score was 0.471 (inactive).

In the case of GCCUUGGAUAAACCAGACGTT against Mfsd4a, the z-score is -2.38 (active).

As for GGAGACAUGCAAUGAACUUTT against Ica1l, the z-score is 1.02 (inactive).

For the sequence GGAUGAGAACAACUCUGCUTT against Lrtm2, the z-score was 0.439 (inactive).

As for CCAUUCUACGAGAAUUGUATT against Dync1i2, the z-score is -0.326 (inactive).

Turning to GGAGGUAUACAGUAAGGAGTT against Fbxo32, the z-score is 0.542 (inactive).

AUAUCAGACUGACAUAGCATT against Obox5: the z-score was 2.47 (active).

Take GCUACACAUGGGAACUAACTT against 4631405J19Rik: the z-score is 1.51 (inactive).

Consider GGUAUAGCAAUUUCUACAATT against Chrna2, for which the z-score is -0.174 (inactive).

As for GGUUCCUUCGUGAAUGUCATT against Glp1r, the z-score is 0.0826 (inactive).

Turning to CCCUUAAGUCUUUUUCCUATT against Celf2, the z-score is -1.09 (inactive).

On to GGUAUUGGUCCAAUUUUUCTT against Gng7, for which the z-score was 0.187 (inactive).

As to GGAAAUUGUGGACAUGAUCTT against Sult1c1, the z-score was -3.27 (active).

Turning to UGAAUCACCACCCGGAAUGTT against Pcbd2, the z-score is 0.41 (inactive).

For the sequence GCUCUGUUACUAUUUGAAUTT against Cts6, the z-score is 0.137 (inactive).

For the sequence GCUCCUCUCCAAGGUCAUUTT against Olfr96, the z-score was 0.652 (inactive).

For GGAUAAGACCAUCAGAUUATT against Wdr31, the z-score was 1.18 (inactive).

With GUUACCUCAGUGUUAUACUTT against Olfr45, the z-score was 1.7 (inactive).

Turning to GGUGGUGACCUUGGAUGUUTT against Gstp3, the z-score was -0.00982 (inactive).

Consider GCAUAACUUAAACUGCUCATT against Zfp12, for which the z-score was 1.91 (inactive).

In the case of GCAACCAUCGUAGCAGAUCTT against Aaas, the z-score was 1.54 (inactive).

These data come from PubChem BioAssay AID1508600 (Functional Genomics Laboratory (NCATS/FGL), 2020).
